# From PubChem BioAssay (NCATS)
# Where “and” joins values, the source holds several entries; their conditions need not be identical. Identical values can stand only once. Calls of active or inactive are those of the source. A call without a number means that no potency is given here. Unless noted, the call rests on the fitted dose curve.
# What was measured:
# [1] = target: Ubiquitin carboxyl-terminal hydrolase 1 (Homo sapiens) (UniProt O94782); experiment: Inhibitors of USP1/UAF1: Pilot qHTS (AID 504865; active means well fitted inhibition curve with a large enough effect; inconclusive means small, poorly fitted or top-dose-only effect; further: nearly all actives have a fitted effect of over 35% in size; further: potency means the concentration at half of the fitted maximal effect)
# Outline: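 Enzyme-free wells gave the negative control, while test wells held 1nM USP1/UAF1 preincubated with compound for 15 min at room temperature. Ub-Rho at 150nM final started the reaction, and fluorescence at 480/540 nm was recorded kinetically.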
# [2] = target: Estrogen receptor (Homo sapiens) (UniProt P03372); experiment: qHTS assay for small molecule antagonists of estrogen receptor alpha signaling (AID 588513; active means well fitted curve in the direction sought with a large enough effect in the signal ratio, with a control signal flat, not every such curve was filed as active; inconclusive means small, poorly fitted or top-dose-only effect, or effect the other way, or a change in a side signal; inactive means no such curve, though single readings can be large or run the other way; the % refers to the signal ratio; further: potency means the concentration at half of the fitted maximal effect)
# Outline: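 Antagonist-mode qHTS in ER-alpha-UAS-bla HEK 293 cells: compound titration, 0.5nM estradiol for 18 h, CCF4 fluorescence, Hill-derived IC50.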
# [3] = qHTS assay for small molecule antagonists of peroxisome proliferator-activated receptor delta signaling (AID 588535; active means well fitted inhibition curve with a large enough effect in the signal ratio, with a control signal flat, not every such curve was filed as active; inconclusive means small, poorly fitted or top-dose-only effect, or effect the other way, or a change in a side signal; inactive means no such curve, though single readings can be large or run the other way; the % refers to the signal ratio; further: potency means the concentration at half of the fitted maximal effect;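 on max response: cells co-treated with a PPAR-delta agonist as stimulator during compound exposure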); conditions: HEK293T PPARd-UAS-bla, beta-lactamase FRET ratio, 18 h; 460 nm channel
# Outline: (§1)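 Cells were seeded at 4000 per well in assay medium containing 2% charcoal/dextran FBS and held 5 hrs at 37 C. Compounds were then added for 18 hrs. CCF4 substrate was applied for 2 hrs at room temperature before fluorescence reading.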
# [4] = target: Peroxisome proliferator-activated receptor delta (Homo sapiens) (UniProt Q03181); experiment: as above
# Outline: as §1
# [5] = target: Vitamin D3 receptor (Homo sapiens) (UniProt P11473); experiment: qHTS assay for small molecule antagonists of vitamin D receptor signaling (AID 588541);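 further: receptor activated by calcitriol during compound treatment; series mostly up to about 77 µM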
# Outline: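 VDR-UAS-bla HEK293T cells in 2% charcoal-stripped FBS were stimulated with 1-alpha,25-dihydroxyvitamin D3 (3 nM final) plus compound for 16 h at 37 C. The beta-lactamase CCF4 readout was normalized to 50 nM agonist and DMSO, and Hill fits gave IC50.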
# [6] = target: Vitamin D3 receptor (Homo sapiens) (UniProt P11473); experiment: qHTS assay for small molecule agonists of vitamin D receptor signaling (AID 588543)
# Outline: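 Measured: β-lactamase reporter activity (CCF4, 405 nm excitation, 460/530 nm emission) in HEK293T VDR-UAS-bla cells after 16 h compound exposure at 37 °C. Normalization against 50 nM 1α,25-dihydroxyvitamin D3 and DMSO; Hill-fit EC50.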
# [7] = target: Peroxisome proliferator-activated receptor delta (Homo sapiens) (UniProt Q03181); experiment: qHTS assay for small molecule agonists of peroxisome proliferator-activated receptor delta signaling (AID 588534)
# Outline: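 Cell-based beta-lactamase reporter assay run in agonist mode: cells seeded and incubated 5 hrs at 37 C, compounds added and incubated 18 hrs at 37 C. CCF4 dye fluorescence read after 2 hrs at RT; EC50 and efficacy from Hill fits.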
# [8] = target: Bile acid receptor (Homo sapiens) (UniProt Q96RI1); experiment: qHTS assay for small molecule agonists of farnesoid X receptor signaling (AID 588527); conditions: HEK293T FXR-UAS-bla, beta-lactamase ratio, 16 h; stronger effect = higher value; further: series mostly up to about 77 µM
# Outline: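 Read-out: beta-lactamase reporter fluorescence with CCF4 substrate in GeneBLAzer FXR-UAS-bla HEK293T cells, after 16 h compound exposure at 37 C. Response scaled between DMSO basal (0%) and chenodeoxycholic acid at 100 uM (100%).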
# [9] = target: Estrogen receptor (Homo sapiens) (UniProt P03372); experiment: qHTS assay for small molecule agonists of estrogen receptor alpha signaling (AID 588514); further: nearly all actives have a fitted effect of over 70% in size; further: potency means the concentration at half of the fitted maximal effect
# Outline: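 ER-alpha-UAS-bla GripTite HEK 293 cells in medium with 2% charcoal/dextran-treated FBS were treated with compound titrations at 37 C for 18 hrs; beta-lactamase reporter read by CCF4 fluorescence after 2 hrs at RT.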
# [10] = target: Androgen receptor (Homo sapiens) (UniProt P10275); experiment: qHTS assay for small molecule agonists of androgen receptor signaling (AID 588515; active means well fitted curve in the direction sought with a large enough effect in the signal ratio, with a control signal flat; inconclusive means small, poorly fitted or top-dose-only effect, or effect the other way, or a change in a side signal; inactive means no such curve, though single readings can be large or run the other way; the % refers to the signal ratio; further: potency means the concentration at half of the fitted maximal effect); conditions: AR-UAS-bla HEK293, beta-lactamase ratio, agonist 16 h; activation: stronger effect = higher value
# Outline: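 EC50 and efficacy came from Hill fits of titrations (up to 92 uM) normalized to 30 nM R1881 as 100% and DMSO as 0%. Compound exposure was 16 h at 37 C on AR-UAS-bla HEK293 cells, with a 405/460/530 nm CCF4 fluorescence read.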
# [11] = target: Androgen receptor (Homo sapiens) (UniProt P10275); experiment: qHTS assay for small molecule antagonists of androgen receptor signaling (AID 588516; active means well fitted curve in the direction sought with a large enough effect in the signal ratio, with a control signal flat, not every such curve was filed as active; inconclusive means small, poorly fitted or top-dose-only effect, or effect the other way, or a change in a side signal; inactive means no such curve, though single readings can be large or run the other way; the % refers to the signal ratio)
# Outline: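 Compounds tested in titration against 10 nM R1881 in AR-responsive bla reporter HEK 293 cells; CCF4 fluorescence (460/530 nm) after 16 h exposure gave IC50 and efficacy.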
# [12] = target: Bile acid receptor (Homo sapiens) (UniProt Q96RI1); experiment: qHTS assay for small molecule antagonists of farnesoid X receptor signaling (AID 588526); further: potency means the concentration at half of the fitted maximal effect
# Outline: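 Antagonist mode: titrated compounds tested against chenodeoxycholic acid stimulation (normalized to 50 uM CDCA and DMSO) in GeneBLAzer HEK293T cells for 16 h. Beta-lactamase read by CCF4 fluorescence; IC50 from Hill fits.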
# [13] = target: Glucocorticoid receptor (Homo sapiens) (UniProt P04150); experiment: qHTS assay for small molecule agonists of glucocorticoid receptor signaling (AID 588532; active means well fitted curve in the direction sought with a large enough effect in the signal ratio, with a control signal flat; inconclusive means small, poorly fitted or top-dose-only effect, or a change in a side signal; inactive means no such curve, though single readings can be large or run the other way; the % refers to the signal ratio); conditions: HeLa MMTV-bla, beta-lactamase ratio, agonist, 18 h; stronger effect = higher value; percent of dexamethasone control, DMSO zero
# Outline: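 MMTV-bla HeLa beta-lactamase reporter cells in 1% charcoal/dextran FBS medium, compounds up to 92 uM for 18 h at 37 C, CCF4 readout; normalized to 0.1 uM dexamethasone (100%), EC50 and efficacy from Hill fits.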
# [14] = target: Peroxisome proliferator-activated receptor gamma (Homo sapiens) (UniProt P37231); experiment: qHTS assay for small molecule antagonists of peroxisome proliferator-activated receptor gamma signaling (AID 588537; active means well fitted inhibition curve with a large enough effect in the signal ratio, with a control signal flat, not every such curve was filed as active; inconclusive means small, poorly fitted or top-dose-only effect, or effect the other way, or a change in a side signal; the % refers to the signal ratio; further: potency means the concentration at half of the fitted maximal effect)
# Outline: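 Step one: plate 3000 HEK293 UAS-bla cells per well in medium with 1% stripped serum and hold 6-6.5 h at 37 C. Step two: add compound and 50 nM agonist for 16 h. Step three: CCF4 loading, fluorescence read.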
# [15] = target: Glucocorticoid receptor (Homo sapiens) (UniProt P04150); experiment: qHTS assay for small molecule antagonists of glucocorticoid receptor signaling (AID 588533; active means well fitted inhibition curve with a large enough effect in the signal ratio, with a control signal flat, not every such curve was filed as active; inconclusive means small, poorly fitted or top-dose-only effect, or effect the other way, or a change in a side signal; the % refers to the signal ratio; further: potency means the concentration at half of the fitted maximal effect)
# Outline: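 Antagonist-mode qHTS: compound titrations added to GRE-bla HeLa cells, then dexamethasone 2 nM final; 18 h, 37 C. CCF4 FRET fluorescence normalized to dexamethasone and DMSO; IC50 from Hill fit.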
# [16] = target: DNA dC->dU-editing enzyme APOBEC-3G (Homo sapiens) (UniProt Q9HC16); experiment: qHTS for inhibitors of Vif-A3G interactions: Validation (AID 588379; active means well fitted inhibition curve with a large enough effect; inconclusive means small, poorly fitted or top-dose-only effect)
# Outline: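 HeLa cells stably expressing Vif and A3G-eYFP, 700 cells/well, incubated overnight at 37 deg C, then exposed to compound overnight at 37 deg C. Inhibition of Vif-mediated degradation read as increased yellow fluorescence (Ex 488/Em 500-530) by laser-scanning cytometry.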
# Chain of Glucocorticoid receptor (Homo sapiens) (P04150 whole entry, looked up): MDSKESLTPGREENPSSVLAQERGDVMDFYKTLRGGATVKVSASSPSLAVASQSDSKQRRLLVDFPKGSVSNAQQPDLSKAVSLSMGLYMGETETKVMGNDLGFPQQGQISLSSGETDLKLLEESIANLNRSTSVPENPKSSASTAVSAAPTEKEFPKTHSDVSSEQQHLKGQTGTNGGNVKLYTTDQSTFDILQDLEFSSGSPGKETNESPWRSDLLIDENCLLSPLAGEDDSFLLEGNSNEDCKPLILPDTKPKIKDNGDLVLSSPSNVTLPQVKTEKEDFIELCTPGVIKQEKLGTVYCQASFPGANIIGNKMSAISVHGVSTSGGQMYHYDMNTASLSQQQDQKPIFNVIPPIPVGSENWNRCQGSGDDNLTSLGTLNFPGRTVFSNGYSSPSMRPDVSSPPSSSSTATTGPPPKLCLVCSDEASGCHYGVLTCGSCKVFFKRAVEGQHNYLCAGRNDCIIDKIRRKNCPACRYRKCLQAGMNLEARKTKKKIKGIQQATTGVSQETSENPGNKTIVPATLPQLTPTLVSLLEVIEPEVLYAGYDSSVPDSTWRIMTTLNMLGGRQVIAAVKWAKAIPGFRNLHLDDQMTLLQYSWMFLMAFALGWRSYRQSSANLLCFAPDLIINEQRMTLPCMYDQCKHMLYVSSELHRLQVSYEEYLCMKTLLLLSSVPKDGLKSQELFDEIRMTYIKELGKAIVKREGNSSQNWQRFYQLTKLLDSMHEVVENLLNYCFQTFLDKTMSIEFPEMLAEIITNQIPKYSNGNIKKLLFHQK
# Chain of Vitamin D3 receptor (Homo sapiens) (P11473 whole entry, looked up): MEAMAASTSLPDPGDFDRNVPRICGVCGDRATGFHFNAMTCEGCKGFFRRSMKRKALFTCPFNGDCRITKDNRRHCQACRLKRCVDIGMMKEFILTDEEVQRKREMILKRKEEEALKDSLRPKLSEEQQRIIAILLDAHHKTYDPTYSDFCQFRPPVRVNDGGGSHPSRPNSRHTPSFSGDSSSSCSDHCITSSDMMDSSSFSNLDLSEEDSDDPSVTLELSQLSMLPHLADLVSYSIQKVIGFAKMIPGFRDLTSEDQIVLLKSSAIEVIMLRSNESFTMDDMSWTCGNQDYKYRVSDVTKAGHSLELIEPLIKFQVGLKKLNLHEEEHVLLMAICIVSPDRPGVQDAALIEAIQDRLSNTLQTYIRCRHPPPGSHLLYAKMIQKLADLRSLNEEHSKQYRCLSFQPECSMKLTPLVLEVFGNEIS
# Chain of Ubiquitin carboxyl-terminal hydrolase 1 (Homo sapiens) (O94782 whole entry, looked up): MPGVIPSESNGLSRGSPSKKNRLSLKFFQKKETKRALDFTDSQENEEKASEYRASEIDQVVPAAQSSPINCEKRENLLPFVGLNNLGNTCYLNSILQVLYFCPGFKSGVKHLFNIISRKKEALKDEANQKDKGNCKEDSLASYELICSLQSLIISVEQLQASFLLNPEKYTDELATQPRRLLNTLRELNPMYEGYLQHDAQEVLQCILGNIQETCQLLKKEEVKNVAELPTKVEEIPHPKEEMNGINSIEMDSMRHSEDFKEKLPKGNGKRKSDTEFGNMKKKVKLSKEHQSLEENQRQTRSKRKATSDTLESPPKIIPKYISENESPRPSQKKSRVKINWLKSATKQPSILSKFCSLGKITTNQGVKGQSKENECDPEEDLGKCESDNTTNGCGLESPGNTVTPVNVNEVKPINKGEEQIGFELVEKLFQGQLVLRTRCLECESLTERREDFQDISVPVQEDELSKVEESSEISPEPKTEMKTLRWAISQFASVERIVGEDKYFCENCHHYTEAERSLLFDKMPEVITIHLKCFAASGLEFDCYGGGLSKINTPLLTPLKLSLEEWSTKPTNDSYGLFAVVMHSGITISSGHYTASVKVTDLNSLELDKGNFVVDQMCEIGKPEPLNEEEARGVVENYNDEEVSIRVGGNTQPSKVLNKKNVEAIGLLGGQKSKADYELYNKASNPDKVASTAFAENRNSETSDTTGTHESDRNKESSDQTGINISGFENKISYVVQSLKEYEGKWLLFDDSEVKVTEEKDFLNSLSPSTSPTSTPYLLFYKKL
# Chain of Androgen receptor (Homo sapiens) (P10275 whole entry, looked up): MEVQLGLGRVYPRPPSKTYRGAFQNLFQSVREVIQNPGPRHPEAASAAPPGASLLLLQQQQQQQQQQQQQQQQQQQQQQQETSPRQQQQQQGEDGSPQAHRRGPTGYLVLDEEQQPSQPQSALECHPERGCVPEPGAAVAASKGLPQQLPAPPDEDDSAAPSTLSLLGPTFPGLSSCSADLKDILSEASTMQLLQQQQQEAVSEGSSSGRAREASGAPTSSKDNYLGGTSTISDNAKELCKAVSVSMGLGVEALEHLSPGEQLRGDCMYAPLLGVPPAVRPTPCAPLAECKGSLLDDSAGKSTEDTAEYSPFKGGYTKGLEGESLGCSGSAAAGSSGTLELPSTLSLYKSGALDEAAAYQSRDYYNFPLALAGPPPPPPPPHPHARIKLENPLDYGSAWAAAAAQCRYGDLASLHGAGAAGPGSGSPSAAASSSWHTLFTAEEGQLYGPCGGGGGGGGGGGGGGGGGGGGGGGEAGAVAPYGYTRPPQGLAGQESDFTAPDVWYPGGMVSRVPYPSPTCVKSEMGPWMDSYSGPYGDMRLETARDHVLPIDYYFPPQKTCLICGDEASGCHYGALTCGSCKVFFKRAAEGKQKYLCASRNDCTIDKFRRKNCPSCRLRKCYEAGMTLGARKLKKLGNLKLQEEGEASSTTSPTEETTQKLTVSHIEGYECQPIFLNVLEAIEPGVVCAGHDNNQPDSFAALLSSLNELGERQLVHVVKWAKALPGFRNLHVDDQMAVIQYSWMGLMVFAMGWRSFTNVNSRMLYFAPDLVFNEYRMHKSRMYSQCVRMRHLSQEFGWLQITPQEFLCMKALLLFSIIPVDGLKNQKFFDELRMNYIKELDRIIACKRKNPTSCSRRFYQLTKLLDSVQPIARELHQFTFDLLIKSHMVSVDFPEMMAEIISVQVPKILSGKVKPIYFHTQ
# Chain of Bile acid receptor (Homo sapiens) (Q96RI1 whole entry, looked up): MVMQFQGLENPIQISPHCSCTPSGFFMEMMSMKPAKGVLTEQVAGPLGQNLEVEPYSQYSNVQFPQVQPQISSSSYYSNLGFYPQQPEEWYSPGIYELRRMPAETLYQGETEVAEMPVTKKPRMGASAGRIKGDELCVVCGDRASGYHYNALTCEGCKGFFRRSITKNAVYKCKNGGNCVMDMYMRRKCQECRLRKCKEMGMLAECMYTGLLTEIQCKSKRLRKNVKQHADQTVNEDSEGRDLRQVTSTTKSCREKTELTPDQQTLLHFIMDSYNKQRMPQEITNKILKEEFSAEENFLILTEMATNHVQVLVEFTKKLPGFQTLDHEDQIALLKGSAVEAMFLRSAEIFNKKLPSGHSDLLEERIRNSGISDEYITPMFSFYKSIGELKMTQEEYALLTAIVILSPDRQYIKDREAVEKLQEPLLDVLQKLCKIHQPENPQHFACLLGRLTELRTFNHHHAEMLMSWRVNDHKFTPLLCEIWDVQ
# Chain of Estrogen receptor (Homo sapiens) (P03372 whole entry, looked up): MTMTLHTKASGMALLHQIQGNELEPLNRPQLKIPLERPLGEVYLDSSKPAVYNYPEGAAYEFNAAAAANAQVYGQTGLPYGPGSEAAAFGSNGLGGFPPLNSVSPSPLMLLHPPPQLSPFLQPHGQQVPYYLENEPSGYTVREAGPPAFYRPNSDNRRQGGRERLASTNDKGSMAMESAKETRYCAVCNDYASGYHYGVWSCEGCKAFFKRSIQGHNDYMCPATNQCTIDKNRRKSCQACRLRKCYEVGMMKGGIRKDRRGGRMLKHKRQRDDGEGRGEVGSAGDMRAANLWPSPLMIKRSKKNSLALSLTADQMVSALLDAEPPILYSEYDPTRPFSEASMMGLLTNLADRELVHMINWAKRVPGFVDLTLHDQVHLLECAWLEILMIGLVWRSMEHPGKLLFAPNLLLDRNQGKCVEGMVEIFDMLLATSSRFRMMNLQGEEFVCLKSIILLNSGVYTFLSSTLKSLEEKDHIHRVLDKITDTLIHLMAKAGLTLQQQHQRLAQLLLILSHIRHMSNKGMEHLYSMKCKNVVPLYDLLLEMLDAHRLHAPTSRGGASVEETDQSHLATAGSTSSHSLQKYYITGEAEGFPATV
# Chain of DNA dC->dU-editing enzyme APOBEC-3G (Homo sapiens) (Q9HC16 whole entry, looked up): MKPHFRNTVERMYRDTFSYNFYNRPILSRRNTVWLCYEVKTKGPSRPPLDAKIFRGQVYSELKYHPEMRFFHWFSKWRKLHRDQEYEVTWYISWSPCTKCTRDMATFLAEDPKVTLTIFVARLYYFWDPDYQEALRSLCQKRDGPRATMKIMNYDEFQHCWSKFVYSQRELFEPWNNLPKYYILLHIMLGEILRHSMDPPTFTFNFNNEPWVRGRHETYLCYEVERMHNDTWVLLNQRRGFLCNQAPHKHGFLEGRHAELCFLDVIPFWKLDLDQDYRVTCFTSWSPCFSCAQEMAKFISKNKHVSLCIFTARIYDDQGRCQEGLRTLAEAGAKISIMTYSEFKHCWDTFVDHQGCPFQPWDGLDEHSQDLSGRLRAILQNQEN
# Chain of Peroxisome proliferator-activated receptor delta (Homo sapiens) (Q03181 whole entry, looked up): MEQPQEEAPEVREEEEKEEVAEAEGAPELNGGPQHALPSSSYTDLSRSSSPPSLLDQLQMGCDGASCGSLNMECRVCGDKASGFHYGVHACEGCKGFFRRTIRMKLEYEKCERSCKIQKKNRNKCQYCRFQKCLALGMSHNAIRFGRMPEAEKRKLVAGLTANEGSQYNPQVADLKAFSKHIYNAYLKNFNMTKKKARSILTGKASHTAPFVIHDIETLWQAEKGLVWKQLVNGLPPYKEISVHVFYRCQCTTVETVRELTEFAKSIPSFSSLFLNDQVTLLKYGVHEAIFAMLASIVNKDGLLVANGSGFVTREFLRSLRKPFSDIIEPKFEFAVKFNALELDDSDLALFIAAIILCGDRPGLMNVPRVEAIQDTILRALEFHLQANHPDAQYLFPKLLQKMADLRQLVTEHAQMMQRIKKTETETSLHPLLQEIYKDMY
smiles,measurement,setting,value
C[N+](C)(C)CCOC(=O)C(O)(c1ccccc1)c1ccccc1,Potency,[1],inactive
CN(C)C(=O)Oc1cc(OC(=O)N(C)C)cc(C(O)CNC(C)(C)C)c1 (centres undefined),Potency,[1],inactive
C[C@]12CC[C@H]3[C@@H](CC=C4C[C@@H](O)CC[C@@]43C)[C@@H]1CC[C@@H]2O,Potency,[1],inactive
CCCCCCCCC(=O)NCc1ccc(O)c(OC)c1,Potency,[1],inactive
same,Potency,[2],inactive
same,max response,[3],11.4%
same,Potency,[4],inactive
same,outcome,[5],inactive
same,outcome,[6],inactive
CCCCCC(N)=O,outcome,[7],inactive
CCN(CC)CCOc1ccc(/C(=C(\Cl)c2ccccc2)c2ccccc2)cc1,activation,[8],1.52% (inactive)
O=C(NC(=O)c1c(F)cccc1F)Nc1cc(Cl)c(OC(F)(F)C(F)C(F)(F)F)cc1Cl (centres undefined),Potency,[2],inactive
same,Potency,[9],inactive
same,activation,[10],-6.9% (inactive)
same,outcome,[11],inactive
same,Potency,[12],inactive
same,activation,[8],-0.875% (inactive)
same,activation,[13],15.8% (inactive)
same,Potency,[14],inactive
same,outcome,[5],inactive
same,outcome,[6],inactive
CC(=O)Oc1ccc(C(c2ccc(OC(C)=O)cc2)c2ccccn2)cc1,outcome,[7],inactive
CCC(=O)O[C@H]1CC[C@H]2[C@@H]3CCC4=CC(=O)CC[C@]4(C)[C@H]3CC[C@]12C,Potency,[9],2.82 µM (active)
same,Potency,[10],0.0089 µM (active)
same,Potency,[15],31.6 µM (active)
same,max response,[3],-14.3%
same,Potency,[4],inactive
same,outcome,[6],inactive
CCOP(=S)(OCC)O/N=C(\C#N)c1ccccc1,activation,[8],8.69% (inactive)
same,activation,[13],-3.68% (inactive)
same,Potency,[15],inactive
O=C(Nc1ccc(Cl)cc1)Nc1ccc(Cl)c(Cl)c1,activation,[8],1.41% (inactive)
Cc1cc(C(C)(C)C)c(O)c(C(C)(C)C)c1,activation,[8],9.91% (inactive) and 2.64% (inactive)
NCCNc1cccc2ccccc12,outcome,[7],inactive
c1ccc2[nH]c(-c3cscn3)nc2c1,activation,[8],-0.341% (inactive) and 3.24% (inactive)
Cc1ccc(O)cc1,activation,[8],-0.678% (inactive)
same,outcome,[7],inactive
O=C(CCl)c1ccc(Cl)cc1Cl,Potency,[9],inactive
same,activation,[13],-10.9% (inactive)
same,Potency,[15],14.1 µM (active)
COP(=O)(OC)C(O)C(Cl)(Cl)Cl (centres undefined),Potency,[1],inactive
same,activation,[13],3.67% (inactive)
same,outcome,[6],inactive
O=c1ccc2ccccc2o1,activation,[8],2.18% (inactive) and -1.67% (inactive)
Nc1ccc(S(=O)(=O)Nc2nccs2)cc1,outcome,[7],inactive
Oc1c(Cl)cc(Cl)cc1Sc1cc(Cl)cc(Cl)c1O,activation,[8],-0.242% (inactive)
Oc1ccc2[nH]cc(CCCCN3CC=C(c4ccccc4)CC3)c2c1,outcome,[16],inactive
C=CCOC(Cn1ccnc1)c1ccc(Cl)cc1Cl (centres undefined),Potency,[1],inactive
same,activation,[13],-7.13% (inactive) and -8.27% (inactive)
same,Potency,[15],inactive
same,max response,[3],-52.6% and -29.4%
same,Potency,[4],inactive
same,outcome,[5],inactive
same,outcome,[6],inactive
Cc1ccc(N=CN(C)C=Nc2ccc(C)cc2C)c(C)c1,Potency,[1],inactive
same,Potency,[9],inactive
same,activation,[13],6.83% (inactive)
same,Potency,[15],inactive
same,outcome,[6],inactive
O=C(OCc1ccccc1)c1ccc(O)cc1,activation,[8],1.11% (inactive)
N#Cc1nn(-c2c(Cl)cc(C(F)(F)F)cc2Cl)c(N)c1S(=O)C(F)(F)F (centres undefined),Potency,[1],inactive
same,Potency,[9],inactive
same,activation,[8],6.05% (inactive)
same,activation,[13],-6.58% (inactive)
CC(O)COc1ccccc1 (centres undefined),activation,[8],-2.72% (inactive)
same,outcome,[7],inactive
CCOc1ccc(NC(C)=O)cc1,activation,[8],0.406% (inactive) and 4.82% (inactive)
O=C1C(c2[nH]c3ccccc3c2O)=Nc2ccccc21,activation,[8],0.121% (inactive)
same,outcome,[7],inactive
Cc1c(N(C)C)c(=O)n(-c2ccccc2)n1C,activation,[8],-2.31% (inactive)
CN(C)c1ccc(C(=C2C=CC(=[N+](C)C)C=C2)c2ccc(N(C)C)cc2)cc1,activation,[8],-3.58% (inactive) and -3.47% (inactive)
COc1ccc2cc3[n+](cc2c1OC)CCc1cc2c(cc1-3)OCO2,activation,[8],-1.09% (inactive)
CC/C(=C(/CC)c1ccc(O)cc1)c1ccc(O)cc1,activation,[8],2% (inactive) and 5.54% (inactive)
CN(C)C(=O)Nc1ccc(Cl)c(Cl)c1,outcome,[7],inactive
O=C1c2cccc(O)c2C(=O)c2c(O)cccc21,activation,[8],-5% (inactive)
same,outcome,[7],inactive
COP(=S)(OC)Oc1ccc(Sc2ccc(OP(=S)(OC)OC)cc2)cc1,Potency,[9],inactive
same,activation,[10],-10.3% (inactive)
same,outcome,[11],inactive
same,max response,[3],-0.163%
same,Potency,[4],inactive
same,outcome,[5],inactive
CN1[C@@H]2CC[C@H]1CC(OC(=O)c1cc(Cl)cc(Cl)c1)C2 (some centres undefined),outcome,[16],inactive
CCN(CC)C(=O)c1cccc(C)c1,activation,[8],0.006% (inactive) and -2.52% (inactive)
Oc1ccc(Cl)cc1Cc1cc(Cl)ccc1O,Potency,[2],44.7 µM [inconclusive] (active)
same,outcome,[11],inactive
same,Potency,[12],7.94 µM (active)
same,activation,[8],1.29% (inactive)
same,Potency,[14],35.5 µM (active)
CCOc1ccccc1C(N)=O,activation,[8],-0.664% (inactive)
CN(C)C(=S)SC(=S)N(C)C,activation,[8],1.4% (inactive)
same,outcome,[7],inactive
C[C@@H]1C[C@@H]([C@H](O)CC2CC(=O)NC(=O)C2)C(=O)[C@@H](C)C1,outcome,[16],inactive
same,Potency,[12],inactive
same,activation,[8],0.176% (inactive) and -1.82% (inactive) and 1.78% (inactive)
same,max response,[3],-115% and -59.6%
same,Potency,[4],316 nM (active) and 199 nM (active)
CC[n+]1c(-c2ccccc2)c2cc(N)ccc2c2ccc(N)cc21,Potency,[1],39.8 µM (active)
same,Potency,[9],inactive
same,activation,[8],9.69% (inactive)
same,outcome,[7],inactive
same,max response,[3],-102%
same,Potency,[4],31.6 µM (active)
same,outcome,[6],inactive
